Data reported in the supplement of paper PMC9694430.

Assays:
Experiment in all cases: thermal shift delta Tm vs DMSO control; higher = stronger stabilization (binding)
Conditions in all cases: 12.5 µM; protein concentration 2 µM
LOC_OS01G57100-cb003 = tested on: LOC_OS01G57100-cb003
How it was run: (§1)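 Heating from 25°C to 95°C at 0.05°C/s, fluorescence was recorded for 19.5 μl wells of 2 μM E. coli-expressed, purified rice kinase domain in 100 mM potassium phosphate pH 7.5, 150 mM NaCl, 10% glycerol and 5 × SYPRO Orange with compound in DMSO. Boltzmann fits gave melting temperatures for this differential scanning fluorimetry assay. The shift reported is the mean of three replicates against the DMSO-only protein.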

LOC_OS01G60330-cb001 = tested on: LOC_OS01G60330-cb001
How it was run: as §1

LOC_OS01G60700-cb002 = tested on: LOC_OS01G60700-cb002
How it was run: as §1

LOC_OS01G63280-cb003 = tested on: LOC_OS01G63280-cb003
How it was run: as §1

LOC_OS01G67340-cb003 = tested on: LOC_OS01G67340-cb003
How it was run: as §1

LOC_OS01G70970-cb002 = tested on: LOC_OS01G70970-cb002
How it was run: as §1

LOC_OS02G07810-cb001 = tested on: LOC_OS02G07810-cb001
How it was run: as §1

LOC_OS02G08530-cb003 = tested on: LOC_OS02G08530-cb003
How it was run: as §1

LOC_OS02G14120-cb001 = tested on: LOC_OS02G14120-cb001
How it was run: as §1

LOC_OS02G17970-cb001 = tested on: LOC_OS02G17970-cb001
How it was run: as §1

LOC_OS02G45750-cb003 = tested on: LOC_OS02G45750-cb003
How it was run: as §1

LOC_OS02G54510-cb004 = tested on: LOC_OS02G54510-cb004
How it was run: as §1

LOC_OS03G04050-cb001 = tested on: LOC_OS03G04050-cb001
How it was run: as §1

LOC_OS03G12390-cb001 = tested on: LOC_OS03G12390-cb001
How it was run: as §1

LOC_OS03G27990-cb004 = tested on: LOC_OS03G27990-cb004
How it was run: as §1

LOC_OS03G50450-cb001 = tested on: LOC_OS03G50450-cb001
How it was run: as §1

LOC_OS03G50810-cb003 = tested on: LOC_OS03G50810-cb003
How it was run: as §1

LOC_OS04G35114-cb001 = tested on: LOC_OS04G35114-cb001
How it was run: as §1

LOC_OS04G38480-cb003 = tested on: T1, LOC_OS04G38480-cb003
T1 sequence (whole entry): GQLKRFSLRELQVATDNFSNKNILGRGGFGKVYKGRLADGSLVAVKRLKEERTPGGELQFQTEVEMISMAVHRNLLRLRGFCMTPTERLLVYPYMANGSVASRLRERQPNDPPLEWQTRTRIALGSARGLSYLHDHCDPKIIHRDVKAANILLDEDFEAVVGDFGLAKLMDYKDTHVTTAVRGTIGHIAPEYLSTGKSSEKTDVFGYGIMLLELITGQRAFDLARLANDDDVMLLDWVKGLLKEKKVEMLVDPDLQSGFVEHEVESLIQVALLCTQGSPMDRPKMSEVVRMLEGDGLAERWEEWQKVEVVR
How it was run: as §1

LOC_OS04G41100-cb001 = tested on: T2, LOC_OS04G41100-cb001
T2 sequence (whole entry): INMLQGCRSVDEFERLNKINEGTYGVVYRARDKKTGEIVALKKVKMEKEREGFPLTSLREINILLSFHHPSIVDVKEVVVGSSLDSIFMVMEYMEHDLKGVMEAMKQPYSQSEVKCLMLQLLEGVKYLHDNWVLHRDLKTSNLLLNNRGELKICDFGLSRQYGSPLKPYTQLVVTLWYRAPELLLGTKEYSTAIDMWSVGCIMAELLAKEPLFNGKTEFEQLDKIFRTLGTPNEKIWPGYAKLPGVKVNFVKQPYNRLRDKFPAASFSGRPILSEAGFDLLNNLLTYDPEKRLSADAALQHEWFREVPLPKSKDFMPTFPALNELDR
How it was run: as §1
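Further: purified Escherichia coli-expressed rice kinase domain construct.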

| SMILES | thermal shift delta Tm (LOC_OS01G57100-cb003) [°C] | thermal shift delta Tm (LOC_OS01G60330-cb001) [°C] | thermal shift delta Tm (LOC_OS01G60700-cb002) [°C] | thermal shift delta Tm (LOC_OS01G63280-cb003) [°C] | thermal shift delta Tm (LOC_OS01G67340-cb003) [°C] | thermal shift delta Tm (LOC_OS01G70970-cb002) [°C] | thermal shift delta Tm (LOC_OS02G07810-cb001) [°C] | thermal shift delta Tm (LOC_OS02G08530-cb003) [°C] | thermal shift delta Tm (LOC_OS02G14120-cb001) [°C] | thermal shift delta Tm (LOC_OS02G17970-cb001) [°C] | thermal shift delta Tm (LOC_OS02G45750-cb003) [°C] | thermal shift delta Tm (LOC_OS02G54510-cb004) [°C] | thermal shift delta Tm (LOC_OS03G04050-cb001) [°C] | thermal shift delta Tm (LOC_OS03G12390-cb001) [°C] | thermal shift delta Tm (LOC_OS03G27990-cb004) [°C] | thermal shift delta Tm (LOC_OS03G50450-cb001) [°C] | thermal shift delta Tm (LOC_OS03G50810-cb003) [°C] | thermal shift delta Tm (LOC_OS04G35114-cb001) [°C] | thermal shift delta Tm (LOC_OS04G38480-cb003) [°C] | thermal shift delta Tm (LOC_OS04G41100-cb001) [°C] |
| --- | --- | --- | --- | --- | --- | --- | --- | --- | --- | --- | --- | --- | --- | --- | --- | --- | --- | --- | --- | --- |
| Cc1cc(Nc2nc(N[C@@H](C)c3ncc(F)cn3)ncc2Cl)[nH]n1 | 1.57 | 4.82 | 0.28 | 1.3 | -0.24 | 2.3 | 0.96 | 2.02 | 8.03 | 0.48 | 3.59 | 2.58 | 0.1 | 5.26 | 0.82 | 2.31 | 3.08 | 1.86 | 2.03 | 0.47 |
| Cc1ccc([N+](=O)[O-])cc1S(=O)(=O)N(C)/N=C/c1cnc2ccc(Br)cn12 | 3.41 | -0.03 | 1.24 | 1.7 | 3.58 | 4.2 | 0.51 | 6.04 | 9.06 | 1.2 | 1.33 | 0.35 | 0.72 | 0.02 | 0.5 | 0.64 | 0.47 | 1.17 | 3.16 | 1.09 |
| COCCOc1cnc2ccn([C@H](C)c3nnc4c(F)cc(-c5cnn(C)c5)cn34)c(=O)c2c1 | 0.7 | -0.01 | 0.32 | 0.22 | 0.31 | 0.36 | 0.15 | 0.71 | 1.22 | 0.15 | 1.08 | -0.12 | 0.22 | -0.12 | 0.2 | 0.05 | -0.09 | 0.69 | 0.41 | 0.65 |
| O=C1NC(=O)C(c2ccccc2[N+](=O)[O-])=C1Nc1ccc(O)c(Cl)c1 | 2.1 | 0.17 | 1.88 | 0.02 | 0.79 | 0.12 | 1.72 | 1.16 | -1.08 | 1.06 | 1.34 | 0.07 | 0.14 | 2.25 | 0.15 | -0.05 | 0.88 | 1.02 | 2.72 | 0.23 |
| CCCCCCCCCCCCCCCCOP(=O)([O-])OCC[N+](C)(C)C [Miltefosine] | -11.3 | -3.63 | -6.31 | -4.06 | -4.33 | -8.33 | -3.73 | -3.69 | -6.59 | -5.83 | -1.69 | -3.98 | -6.02 | -3.65 | -2.36 | -1.33 | -3.31 | -3.53 | -0.41 | -0.66 |
| OC1CCC(Nc2ncc3nc(Nc4c(F)cc(F)cc4F)n([C@H]4CCOC4)c3n2)CC1 (stereo not given in full) [Tanzisertib(CC-930)] | 1.12 | 0.58 | 0.28 | 0.29 | 0.54 | 0.55 | -0.22 | 1.25 | 1.58 | 0.06 | 0.96 | 0.18 | 0.57 | 0.23 | 0.5 | 0.44 | 0.62 | 0.93 | 1.65 | 0.44 |
| CCN(CC)CCNC(=O)c1c(C)[nH]c(/C=C2\C(=O)Nc3ccc(F)cc32)c1C [Sunitinib Malate] | 0.44 | 9.27 | 0.27 | 0.02 | 2.37 | 7 | -0.25 | 5.21 | 7.4 | -0.05 | 12.4 | 0.41 | 0.23 | 7.66 | 6.23 | 2.74 | 6.79 | 10.1 | 2.16 | 0.97 |
| CNc1nc(Nc2cnn([C@H]3CCN(C4COC4)C[C@@H]3F)c2Cl)ncc1C(F)(F)F | 0.76 | 2.09 | 0.99 | 0.1 | 0.67 | 1.35 | 0.49 | 2.55 | 2.26 | 0.35 | 10.5 | 0.35 | 0.37 | 9.14 | 2.39 | 5.54 | 4.12 | 4.01 | 3.09 | 0.6 |
| CC(C)(CCCCCC(O)CCCCCC(C)(C)C(=O)O)C(=O)O | -0.51 | 1.18 | 0.87 | -0.01 | 0.52 | 0.21 | 0.4 | 0.32 | 0.05 | 0.59 | 0.72 | 0.34 | 0.51 | -0.22 | 0.25 | 0.67 | 0.41 | 0.9 | 2.27 | 0.2 |
| Cc1cc(C)c(/C=C2\C(=O)Nc3ccccc32)[nH]1 [Semaxanib (SU5416)] | 1.1 | 6.76 | 1.12 | 0.7 | 2.32 | 2.72 | 1.03 | 3.63 | 3.06 | 1.09 | 0 | 0.58 | 0.69 | 4.53 | 1.72 | 2.32 | 2.91 | 6.57 | 2.87 | 0.32 |
| C=CC(=O)Nc1cccc(Nc2nc(Nc3ccc(N4CCN(C(C)=O)CC4)cc3OC)ncc2C(F)(F)F)c1 [Rociletinib (CO-1686, AVL-301)] | 3.39 | 1.53 | 1.63 | -0.27 | 0.52 | 1.38 | 1 | 5.28 | 1.71 | 0.49 | 1.53 | 0.29 | 0.43 | 11.1 | 0.66 | 1.7 | 2.22 | 2.08 | 0.94 | 0.4 |
| C=CC(=O)Nc1cccc(Sc2nc(Nc3ccc(N4CCN(C)CC4)cc3)ncc2Cl)c1 | -1.98 | 1.15 | 0.75 | 0.45 | 0.87 | 7.21 | 0.82 | 2.38 | 6.55 | 0.58 | 1.15 | 0.86 | 0.43 | 2.55 | 2.86 | 1.29 | 4.92 | 4.33 | 1.07 | 1.47 |
| COc1cc2ncc(-c3ccccc3)nc2cc1OC [Tyrphostin AG 1296] | 0.4 | 3.29 | 1.32 | 1.35 | 1.24 | 0.75 | -0.01 | 1.3 | 2.29 | 0.27 | 4.58 | -0.11 | 0.13 | 0.49 | 0.74 | 0.48 | 1.56 | 3.93 | 0.73 | 0.13 |
